Measurements: PubChem BioAssay AID641 (Vanderbilt High Throughput Screening Facility, 2007)
The whole screen tested about 58,000 compounds, of which about 3,400 (5.9%) were called active.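 Rule for the calls: active = luminescence count or its row- and column-corrected plate score outside the 99.7% band of the plate's sample wells, on either side; inactive = the rest.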 Shown is part of a subset that was picked to be rich in actives.

These compounds were tested against D(1A) dopamine receptor (Homo sapiens) (UniProt P21728) (assay: D1 CRE-luciferase signal change, two-sided – cell-based, HEK293 D1, dopamine EC30, D1 allosteric modulator project, primary screen (AID 641)). Details: dopamine EC30 potentiation, at 10 µM, actives deviate in either direction.
Sequence of D(1A) dopamine receptor (Homo sapiens) (P21728 whole entry, looked up): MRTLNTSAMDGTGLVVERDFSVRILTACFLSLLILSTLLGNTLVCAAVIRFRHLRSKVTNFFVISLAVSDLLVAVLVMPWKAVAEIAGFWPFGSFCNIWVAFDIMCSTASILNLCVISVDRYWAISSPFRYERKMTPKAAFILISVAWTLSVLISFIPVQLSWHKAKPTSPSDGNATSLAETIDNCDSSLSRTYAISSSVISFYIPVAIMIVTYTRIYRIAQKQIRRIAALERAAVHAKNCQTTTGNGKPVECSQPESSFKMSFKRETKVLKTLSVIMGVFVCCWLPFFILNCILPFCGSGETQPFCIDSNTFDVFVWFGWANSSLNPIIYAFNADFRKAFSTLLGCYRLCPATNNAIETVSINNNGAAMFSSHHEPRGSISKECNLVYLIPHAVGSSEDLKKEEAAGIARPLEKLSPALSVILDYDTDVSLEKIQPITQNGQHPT

SMILES | B-score
CCOc1ccc(Cn2c(SCCCCC#N)nc3c2c(=O)n(C)c(=O)n3C)cc1OCC | 10.1 (active)
CCOC(=O)c1ccc(N2C(=O)CC(N3CCC(C(=O)OCC)CC3)C2=O)cc1 (stereo not drawn) | -0.257 (inactive)
CCOC(=O)Cn1c(=O)oc2cc(S(=O)(=O)N(C)Cc3ccco3)ccc21 | 0.239 (inactive)
CC(=O)Nc1cccc(Oc2cc(C#N)c(C#N)cc2N2CCOCC2)c1 | 10.6 (active)
COc1ccc(C2CC(=O)C=C(NCC3CCCO3)C2)cc1 (stereo not drawn) | 0.013 (inactive)
O=C(O)C1CCCN(S(=O)(=O)c2cccc3cccnc23)C1 (stereo not drawn) | 0.0158 (inactive)
CCCC(=O)N=c1sc2cccc(F)c2n1C | 0.69 (inactive)
Cc1ccc(C2CC(c3cccc(Br)c3)n3nc(N)nc3N2)cc1 (stereo not drawn) | 9.49 (active)
CCOc1ccc2nc(NCCNS(=O)(=O)c3ccccc3)c(C#N)cc2c1 | 0.768 (inactive)
COc1ccc(NS(=O)(=O)c2ccc(NC(C)=O)cc2)cc1OC | -0.458 (inactive)
COc1ccc(-c2nn3c(-c4ccccc4)nnc3s2)cc1OC | 8.24 (active)
CCCCc1nc2ccccc2c(=O)n1NC(=O)c1c(O)c2cccc3c2n(c1=O)CC3 | -0.934 (inactive)
Cc1cc(C(=O)COC(=O)c2cccs2)c(C)n1-c1c(C)n(C)n(-c2ccccc2)c1=O | -1.48 (inactive)
CNC(=O)C1CC(=O)N(Cc2ccc3c(c2)OCO3)C(=Nc2ccc(F)cc2)S1 (stereo not drawn) | -4.24 (active)
COc1ccc(N2CC(C)Cn3c2nc2c3c(=O)n(Cc3ccccc3F)c(=O)n2C)c(OC)c1 (stereo not drawn) | 0.483 (inactive)
COc1ccccc1NC1=NC(c2ccc(Cl)cc2)N=C(N)N1 (stereo not drawn) | -3.3 (inactive)
CCC(C)NC(=O)N[C@@H](CCSC)C(=O)O (stereo partly drawn) | -0.322 (inactive)
O=C(CN1CCN(c2nc(-c3ccccc3)cs2)CC1)NCc1ccc2c(c1)OCO2 | -0.0459 (inactive)
Cc1cccc(NC(=O)c2ccc3ccccc3n2)n1 | 0.542 (inactive)
COCCn1c(-c2ccc(OC)c(OC)c2)nc2ccccc21 | 1.2 (inactive)
COC(=O)c1ccc(NC(=O)c2ccco2)cc1 | -1.96 (inactive)
CCOC(=O)C1=C(O)CSC1=Nc1cccc(Cl)c1 | 7.94 (active)
O=P(O)(CN1CCCCC1)CN1CCCCC1 | -0.0507 (inactive)
Cc1ccccc1NC(=O)c1cnn(-c2ccccc2)c1NC(=O)c1ccco1 | -0.921 (inactive)
CCOC(=O)N1CCN(C(=O)CN(c2ccc(C)c(C)c2)S(=O)(=O)c2ccccc2)CC1 | -0.0191 (inactive)

SMILES | B-score
CCOCC(=O)Nc1sc2c(c1C(=O)OCC)CCCC2 | -0.0785 (inactive)
CC1(C)CC(=O)NC=C(c2ccccc2)C1 | -0.105 (inactive)
CCOc1ccc2[nH]c(=O)c(C(c3nnnn3CCOC)N3CCOCC3)cc2c1 (stereo not drawn) | 10.2 (active)
CC1(C)CC(=O)C=C(NCCCNC2CCCCC2)C1 | -0.045 (inactive)
NC(=O)c1ccccc1NC(=O)c1ccccc1F | -0.754 (inactive)
C=C(C)COc1ccc(-c2n[nH]c(C)c2-c2ccccc2)c(O)c1 | 0.197 (inactive)
COC(=O)c1ccc(NC(=O)CN(c2ccc(C)cc2)S(=O)(=O)c2c(C)n[nH]c2C)cc1 | -1.32 (inactive)
COc1ccc(N2C(=O)C3CCCN3C2c2cc(OC)c(OC)cc2OC)cc1 (stereo not drawn) | 0.17 (inactive)
CC(c1cccnc1)N(CCN(C)C)C(=O)Nc1ccc(Cl)c(Cl)c1 (stereo not drawn) | -1.22 (active)
CCn1c(SCC(=O)Nc2ccccc2F)nc2c(c1=O)SC(C)C2 (stereo not drawn) | 0.8 (inactive)
CCN1CCCC1CNc1ncnc2c1[nH]c1ccc(F)cc12 (stereo not drawn) | -0.311 (inactive)
Cn1c(-c2ccc(C(=O)c3ccccc3)s2)nc2ccccc21 | -0.58 (inactive)
CCOC(=O)C1CCc2nc3ccccc3c(=O)n21 (stereo not drawn) | -0.327 (inactive)
CCC(C)(C)n1nnnc1C(c1ccccc1OC)N1CCSCC1 (stereo not drawn) | -0.522 (inactive)
CSc1nnc(CNC(=O)c2ccccc2)n1-c1ccc(F)cc1 | -0.759 (inactive)
CCOc1cc(C(=S)N2CCOCC2)ccc1O | 0.0105 (inactive)
Oc1c(C(c2cccs2)N2CCN(c3ccc(F)cc3)CC2)sc2ncnn12 (stereo not drawn) | -1.14 (inactive)
CC1CCCN(Cc2nc3c(c(=O)n(C)c(=O)n3C)n2Cc2cccc3ccccc23)C1 (stereo not drawn) | -0.313 (inactive)
O=C(O)c1ccc(NC(=O)c2cccs2)cc1 | 0.0162 (inactive)
CC(C)Nc1nc(N(c2ccccc2)c2ccccc2)nc(-n2ccnc2)n1 | 0.848 (inactive)
CC(=O)NS(=O)(=O)c1ccccc1 | 0.0902 (inactive)
CN(c1nc2ccccc2n2c(-c3ccco3)nnc12)S(=O)(=O)c1ccccc1 | 1.04 (inactive)
COC(=O)Cn1c(=NC(=O)CSCC(=O)Nc2cc(C)on2)sc2ccccc21 | -0.763 (inactive)
COc1ccc(N(CC(=O)NC2CCCCCCC2)S(=O)(=O)c2c(C)nn(C)c2C)cc1 | -0.289 (inactive)
COC(=O)C(C)C1Sc2ccccc2NC1=O (stereo not drawn) | 4.51 (active)

SMILES | B-score
CC1(C)Cc2ccccc2-c2nc(CN3CCOCC3)[nH]c(=O)c21 | 11.8 (active)
COc1ccc(-c2nnn(CC(=O)N(CCO)C(C(=O)NC3CCCC3)c3ccc(F)cc3)n2)cc1 (stereo not drawn) | -0.256 (inactive)
N#Cc1nc(Cc2ccccc2)oc1NCCc1ccccc1 | 4.08 (active)
O=C(Cn1[nH]c(=O)c2ccccc2c1=O)Nc1cccc(-c2nnc3n2CCCCC3)c1 | 0.394 (inactive)
CC(=O)Nn1cc2c(=O)n(C)c(=O)n(C)c2c1 | 0.00279 (inactive)
CCOc1cc(N2CCOCC2)c(OCC)cc1NC(=O)COc1cccc2cccnc12 | -6.32 (active)
Fc1c(F)c(C(F)(F)F)c(F)c(F)c1N1CCN(c2ccc3nnc(C(F)(F)F)n3n2)CC1 | 0.11 (inactive)
N#CC1=C(N)Oc2cc(O)ccc2C1C1CCCCC1 (stereo not drawn) | -0.438 (inactive)
COc1cc(NS(=O)(=O)c2ccccc2)ccc1-n1nc(C)cc1C | -0.763 (inactive)
CCOC(=O)c1c(-c2ccc(C)cc2C)csc1NC(=O)CSc1nnnn1C | 0.507 (inactive)
CCCS(=O)(=O)N1CCC(C(=O)NCCCN(C)Cc2ccccc2)CC1 | -0.981 (inactive)
COc1ccccc1-c1nnc(SCC(=O)Nc2ccccc2)o1 | -1.39 (inactive)
COCCNC(=O)c1snc2ccc(Cl)cc12 | 0.741 (inactive)
CCOC(=O)c1[nH]c2ccc(OC)cc2c1NC(=O)N1CCOCC1 | 1.26 (inactive)
COc1ccc(-c2nn(-c3ccccc3)cc2C(=O)Nc2nc(CC(C)=O)ns2)cc1 | 0.451 (inactive)
CCN(CC)C(=O)C1CCC(C)(C(=O)O)C1(C)C (stereo not drawn) | -0.39 (inactive)
c1ccc(-n2ncc(-c3nn[nH]n3)n2)cc1 | -1.26 (inactive)
CCOc1cc(/C=N/O)cc(Br)c1OC | 10.9 (active)
CC(=O)Oc1ccc(C)cc1N1C(=O)c2ccc(C(=O)O)cc2C1=O | -0.324 (inactive)
Cc1ccc(OCCCC(=O)N2CCOCC2)c(C)c1 | -1.03 (inactive)
Cc1ccccc1C(=O)Nc1cccc(-c2nnc(SCC(=O)O)n2C)c1 | -0.574 (inactive)
CC(C)n1c(C(O)c2ccccc2)nc2ccccc21 (stereo not drawn) | 3.08 (active)
Cc1cccc(NC(=O)C2CCN(S(=O)(=O)c3cccc4cccnc34)CC2)c1 | -1.64 (inactive)
CC(C)c1cc(C(=O)O)on1 | 3.98 (active)
O=C(c1cccs1)N(C(=O)c1cccs1)c1ccccn1 | -0.339 (inactive)

SMILES | B-score
COc1cc(C(O)c2nc3ccccc3n2C)cc(OC)c1OC (stereo not drawn) | -0.575 (inactive)
Cc1ccc(-c2cc(C(F)(F)F)n3nc(C(=O)N4CCCC4)cc3n2)cc1 | 1.18 (inactive)
C/C(=C\C(=O)c1ccccc1)Nc1cccc(O)c1 | 4.14 (active)
COC(CCN(C)C)(c1ccccc1)c1ccccc1 | -0.765 (inactive)
COc1cc(-c2nc(-c3ccncc3)no2)cc(OC)c1OC | 0.324 (inactive)
COc1ccc(C2CC(c3ccc(Cl)cc3Cl)Nc3nc(N)nn32)cc1OC (stereo not drawn) | -0.179 (inactive)
CC1OC2C(OC1C)N(S(C)(=O)=O)CCN2S(C)(=O)=O (stereo not drawn) | -0.145 (inactive)
COc1cc2[nH]c(=O)n(CCC(=O)NC3CCN(Cc4ccccc4)CC3)c(=O)c2cc1OC | -0.633 (inactive)
Cc1nn(-c2ccccc2)c(CC(C)(C)C(=O)O)c1C(=O)O | 0.0788 (inactive)
Cn1c(=O)c2[nH]c(NCC3CCCO3)nc2n(-c2ccccc2)c1=O (stereo not drawn) | 2.53 (active)
CCC/C(O)=C1\C(=O)CC(C)(C)CC1=Nc1ccccc1OC | 0.24 (inactive)
CCc1nnc(NC(=O)CSc2nnc(-c3ccncc3)n2Cc2ccccc2)s1 | -0.0482 (inactive)
CCCCn1c(CN2CCN(CCO)CC2)nc2ccccc21 | 1.03 (inactive)
c1ccc(-n2ncc3c2ncn2c(CSc4nc5ccccc5s4)nnc32)cc1 | -0.538 (inactive)
Cn1c(=O)[nH]c(=O)c2c1nc(N1CCCCCC1)n2CC(=O)c1ccccc1 | 0.0681 (inactive)
CN1CCN(c2ccc(NC(=O)COc3ccc(Cl)cc3Cl)cc2)CC1 | -5.29 (active)
COC(=O)c1ccc(CSc2nc3ccccc3c(=O)n2-c2cccc(OC)c2)o1 | 2.88 (inactive)
CCOC(=O)C1=C(C)NC(=O)N(C(C)=O)C1c1ccc(Cl)cc1 (stereo not drawn) | -0.258 (inactive)
COC(=O)C1=CN(C)C=C(C(=O)OC)C1c1ccc(Cl)cc1Cl | 0.625 (inactive)
Cc1onc(-c2ccccc2)c1C(=O)Nc1ccccc1C#N | -4.73 (active)
CC(CNC(=O)c1ccc(Br)o1)NC(=O)c1ccc(Br)o1 (stereo not drawn) | -0.012 (inactive)
COC(=O)C1=C(C)NC(=O)NC1/C=C/c1ccccc1 (stereo not drawn) | 0.394 (inactive)
CCCn1c(C(O)c2ccc(OCC)cc2)nc2ccccc21 (stereo not drawn) | -0.886 (inactive)
